Bioassay records: PubChem, National Center for Advancing Translational Sciences (NCATS)
This is a sample that favours compounds with a hit; in the whole collection about 6.3% have one here.
ATXN2 expr inh – ATXN2 expression inhibition; Potency, µM (titrated, usually from 57 µM), for inactives: at the top dose activity change, negative = inhibition, usual class: inhibitors; HEK-293 ATXN2-luciferase reporter, luminescence, 24 h; 360,000 tested, 0.72% active; AID 1745845; also: % is scaled to controls: 0 for no effect and ±100 for the full control effect; nearly all actives have a fitted effect of over 55% in size
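qHTS (up to 57 uM final) was run with 24 h compound exposure of reporter cells at 37 °C. Each well was multiplexed: SteadyGlo luminescence measured ATXN2-luciferase expression after a fluorogenic Gly-Phe-AFC viability readout (25 uM final).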
ATXN viability – viability counter-screen for ATXN expression inhibitors; S2 cells (HEK-293 line with an ATXN2-luciferase reporter) viability, CellTiter-Fluor protease fluorescence, 24 h; Potency, µM (titrated, usually from 56.7 µM), hits mostly cytotoxic; 400,000 tested, 0.49% active; also: nearly all actives have a fitted effect of over 40% in size
TGFb inhibitor – blocks TGF-b signaling; HepG2 CAGA-GFP TGF-b/SMAD3 reporter, GFP fluorescence, 18 h; TGF-beta stimulated, 500 pg/mL final; Potency, µM (doses to about 46.1 µM), for the others: top-dose activity, negative = inhibition, actives largely listed as inhibitors; 410,000 tested, 1.2% active; also: % is scaled to controls: 0 for no effect and ±100 for the full control effect; nearly all actives have a fitted effect of over 65% in size
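TGF-beta reporter screen: HEPG2 CAGA-GFP, 1% FBS, 500 pg/mL TGF-beta final, 18 h; per-cell GFP summed per well; curves fitted and categorized by class.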
HepG2 viability – HepG2 cytotoxicity, counter-screen for TGF-b inhibitors; 410,000 tested, 0.76% active; HepG2 CAGA-GFP viability, ATP luminescence, 18 h; Potency, µM (highest dose often 46.1 µM), without a hit: at the highest dose activity change, negative = cytotoxicity, actives largely listed as cytotoxic
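HepG2 CAGA-GFP cells (1000/well, DMEM with 1% FBS) received compound, then TGF-beta at 500 pg/mL final, and were incubated 18 hours at 37 degrees C. Viability was read by CellTiter-Glo luminescence. Media-only wells were set as complete cell-killing and DMSO as no toxicity.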
RORg inh – ROR gamma (mouse) transcription inhibition; P51450; Drosophila S2 Gal4-RORgamma UAS-luciferase reporter, 20 h; Potency, µM (series often up to 53.6 µM), for inactives: at the top dose activity change, negative = inhibition, most hits filed as inhibitors; 310,000 tested, 5.4% active; also: % is scaled to controls: 0 for no effect and ±100 for the full control effect; nearly all actives have a fitted effect of over 60% in size
Target sequence (P51450 whole entry, looked up, the tested form may be a part): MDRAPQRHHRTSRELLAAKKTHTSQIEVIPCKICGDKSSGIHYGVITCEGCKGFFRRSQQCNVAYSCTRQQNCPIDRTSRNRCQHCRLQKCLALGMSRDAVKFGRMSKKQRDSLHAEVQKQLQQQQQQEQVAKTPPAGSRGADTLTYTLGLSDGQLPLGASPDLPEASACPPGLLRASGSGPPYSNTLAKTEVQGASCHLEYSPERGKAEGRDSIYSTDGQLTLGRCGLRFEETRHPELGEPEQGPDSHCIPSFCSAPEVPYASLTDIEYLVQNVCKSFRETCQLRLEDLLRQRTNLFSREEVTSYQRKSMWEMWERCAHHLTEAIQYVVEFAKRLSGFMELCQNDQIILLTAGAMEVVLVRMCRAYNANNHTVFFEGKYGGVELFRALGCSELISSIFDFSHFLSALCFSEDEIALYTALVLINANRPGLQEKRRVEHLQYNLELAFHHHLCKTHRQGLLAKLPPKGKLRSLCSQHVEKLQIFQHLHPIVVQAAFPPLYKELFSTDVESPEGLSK
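Stably transfected Drosophila Schneider cells are the test system, with ROR gamma fused to Gal4 and luciferase under UAS control; luminescence is read after 20 hr of 700 uM copper sulfate induction at ambient temperature.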
VP16 counter – inhibits Gal4-VP16 luciferase reporter, ROR gamma counter-screen. Potency, µM (highest dose often 53.6 µM), without a hit: top-dose activity, negative = inhibition, actives largely listed as inhibitors. 310,000 tested, 3.5% active. Drosophila S2 Gal4-VP16 UAS-luciferase, luminescence, 20 h;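 also: Gal4-VP16 expression switched on by copper sulfate through the metallothionein promoter; % is scaled to controls: 0 for no effect and ±100 for the full control effect; nearly all actives have a fitted effect of over 50% in size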
* = called active by the depositor; i = inactive; ? = inconclusive; · = no result given. Calls follow the shape of the dose curve; as a rule, active = well fitted curve in the direction sought with a large enough effect; inconclusive = small, poorly fitted or top-dose-only effect, or another doubt; inactive = no such curve, though single readings can be large; an effect the other way counts as inactive or inconclusive. Potency is read from the fitted curve at half-maximal effect.

SMILES	ATXN2 expr inh	ATXN viability	TGFb inhibitor	HepG2 viability	RORg inh	VP16 counter
COc1ccc(CN(C)Cc2nc(Cc3cccc(F)c3)no2)c2cccnc12	-22.5%	i	?	-20.0%	?	7.08µM*
CC(C)N1CCC(C)(C(=O)Nc2cccc(Oc3ccccc3)c2)C1 (configuration not stated)	9.5%	i	6.9%	-18.5%	·	·
O=C(NCCN1CCC(n2c(=O)[nH]c3ccccc32)CC1)c1ccc(OC(F)(F)F)cc1	-17.6%	i	·	·	·	·
COc1ccc(OC)c(NC(=O)c2cnc(Nc3ccc(C)c(Cl)c3)c3ccccc23)c1	5.5%	·	-19.3%	1.2%	·	·
CC(C)CN(CC(C)C)S(=O)(=O)c1ccc(C(=O)Nc2sc3c(c2C(N)=O)CC(C)(C)NC3(C)C)cc1	?	·	0.5%	-52.0%	·	·
O=C(NCCc1nc2ccccc2n1CCOc1cccc2ccccc12)C1CCCCC1	·	·	-4.9%	5.4%	·	·
COc1ccc(C)cc1NC(=O)CN1c2ccccc2S(=O)(=O)c2ccccc21	2.4%	i	-32.9%	-11.3%	·	·
COc1ccc2oc(C(=O)OCC(=O)NC3CCS(=O)(=O)C3)c(C)c2c1 (configuration not stated)	·	i	-0.8%	-16.8%	·	·
O=C(N/N=C/c1cccc2nccnc12)c1ccccc1O	?	i	-5.9%	-18.9%	2.51µM*	3.16µM*
CCCCn1c2ccc(F)cc2c2nnc(SCCN(CC)CC)nc21	-12.7%	i	-16.8%	-21.8%	·	·
CC(C)C1C(=O)N(Cc2cn(CCC3OCCO3)nn2)CCS(=O)(=O)N1Cc1ccc(-c2ccc(Cl)cc2)cc1 (configuration not stated)	28.2µM*	?	?	-70.1%	·	·
C/C(CC(=O)Nc1cc(C)ccn1)=N\NC(=O)c1ccc(C(C)(C)C)cc1	10.8%	i	-18.9%	-5.6%	11.2µM*	-16.2%
O=C1CC(SC(=NCc2ccc3c(c2)OCO3)Nc2ccccc2)C(=O)N1 (configuration not stated)	-8.1%	i	-0.2%	-24.6%	0.5%	13.2%
Cc1c(C(=O)NCC2(N3CCOCC3)CCCC2)cnn1-c1nccc(-c2ccccc2F)n1	·	i	·	·	·	·
Cc1nonc1OCCNCc1c(C(=O)N(C)C)nc2ccc(Cl)cn12	-12.3%	?	?	5.2%	3.16µM*	2.82µM*
Cc1ccnc(NC(=O)c2sc3cc(Cl)ccc3c2Cl)c1	73.7%	i	-11.0%	-2.5%	2µM*	?
COc1cc(-c2ccc(N=C=O)c(OC)c2)ccc1N=C=O	·	·	·	·	5.6%	-1.9%
O=C(CCc1nc2cccnc2n1Cc1cccs1)Nc1cccc(C(F)(F)F)c1	?	?	?	-50.1%	·	·
CN(Cc1cnccn1)C(=O)CC1C(=O)NCCN1Cc1c(F)cccc1Cl (configuration not stated)	10.9%	i	6.9%	-0.3%	1.5%	-8.9%
Cc1cccc(NC(=O)c2nc[nH]c2C(=O)N[C@@H](C)C(=O)OC(C)(C)C)c1	-30.5%	?	?	-26.3%	3.16µM*	7.08µM*
COc1cc(COc2cc(N)c(Cl)cc2C(=O)CCC2CCN(CCNS(C)(=O)=O)CC2)cc(OC)c1	·	·	·	·	15.8µM*	15.8µM*
c1ccc(-c2nnsc2-c2ncc[nH]2)cc1	33.5%	i	19.1%	-0.8%	-14.9%	-5.6%
CC(C)(C)C(=O)NC(=S)Nc1ccc(F)cc1	24.8%	i	-5.9%	-21.8%	10µM*	?
CCN(CC)CCOc1ccc(Nc2ncc3cc(-c4c(Cl)cccc4Cl)c(=O)n(C)c3n2)cc1	1.72µM*	·	·	·	·	·
CC/C(=N\NC(=O)c1c(-c2ccccc2)noc1C)c1ccc(C)o1	-10.1%	?	-2.1%	-17.0%	?	-10.7%
